From PubChem BioAssay AID493011 (Sanford-Burnham Center for Chemical Genomics, 2011) come the findings set out here.

Molecules are shown by their SMILES. About 1,400 (0.42%) of roughly 330,000 compounds were called active. Shown is part of a subset that was picked to be rich in actives. A number with no mark means an inactive call.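 How the source made its calls: active means at least 40% inhibition at 20 µM here, with at most 30% in a related deaminase screen; inactive means the rest.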

Sequence of DNA dC->dU-editing enzyme APOBEC-3A (Homo sapiens) (P31941 whole entry, looked up): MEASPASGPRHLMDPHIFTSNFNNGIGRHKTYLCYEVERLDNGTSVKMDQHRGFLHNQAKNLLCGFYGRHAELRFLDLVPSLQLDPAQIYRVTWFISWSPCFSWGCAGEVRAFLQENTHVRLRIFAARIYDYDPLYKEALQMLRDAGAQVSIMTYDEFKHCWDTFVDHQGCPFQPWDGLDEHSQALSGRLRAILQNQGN

This assay concerns the target DNA dC->dU-editing enzyme APOBEC-3A (Homo sapiens) (UniProt P31941). As to the kind of experiment: blockers of A3A cytidine deamination on DNA – biochemical, FAM/TAMRA oligo cleavage fluorescence, selectivity assay for APOBEC3G inhibitor project, primary screen (AID 493011).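 Further: plate controls were A3A with DMSO for no effect and wells lacking A3A enzyme for full effect.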 Particulars: recombinant A3A, FAM/TAMRA ssDNA deamination fluorescence; at 20 µM; stronger effect = higher value.
Regarding `CCc1ccc(S(=O)(=O)Nc2cc3c(cc2N2CCCCC2)n(C)c(=O)c(=O)n3C)cc1`, the inhibition is -6.54%.
Turning to `CCN(CC(=O)NCc1cccs1)c1nnnn1-c1ccccc1`, the inhibition was -3.14%.
For `Cc1cc(=O)[nH]c(SCc2cc(Cl)ccc2OC(F)F)n1`, the inhibition was -4.15%.
Take `CC(C)CNC(=O)C(=O)NCc1ccccc1`: the inhibition is 6.28%.
Consider `C[N+](C)(CCCCCC[N+](C)(C)CCCN1C(=O)c2cccc3cccc(c23)C1=O)CCCN1C(=O)c2cccc3cccc(c23)C1=O`, for which the inhibition is 46% (active).
`O=C(Cn1cnc2ccccc2c1=O)Nc1cccc(S(=O)(=O)N2CCCCC2)c1`: the inhibition was 2.51%.
To `CC(=O)c1ccc(N=C2SCCCN2C(=O)C2CCCCC2)cc1` belongs 4.36%; to `COc1ccccc1-c1noc(CSc2nc(C)cc(=O)[nH]2)n1`, 53.2% (active); to `Nc1ccc(C(=O)NCc2ccccc2)cc1`, 5.23%.
Consider `CCn1c(CNC(=O)c2ccco2)nnc1SCC(=O)Nc1cccc(F)c1`, for which the inhibition is 0.913%.
Consider `COCCN1C(=O)N[C@@H](CCc2ccccc2)[C@H](C(C)=O)[C@H]1C`, for which the inhibition is 0.644%.
`Cc1c(NC(=O)C(C)Oc2cccc(Cl)c2)c(=O)n(-c2ccccc2)n1C` (stereo unspecified): the inhibition is 2.72%.
The same measure for `O=C(CN1CCN(S(=O)(=O)c2cc(Cl)ccc2Cl)CC1)c1ccc(O)c(O)c1`: -5.68%; for `CC(=O)c1ccc(N2CCN(C(=O)c3ccc4nc[nH]c4c3)CC2)cc1`: -2.31%; for `CCCCCCCC[n+]1cccc(C(=O)N2c3c(nc(N)[nH]c3=O)NC(C)C2C)c1` (stereo unspecified): 66.2% (active).
In the case of `CC[n+]1cc(C)ccc1/C=C/c1ccc(N(C)C)cc1`, the inhibition is 64.4% (active).
For the compound `Cc1cnc(C(=O)OCC(=O)NCCCc2ccccc2)cn1`, the inhibition was -5.14%.
For the compound `COc1ccc(-c2noc(CCC(=O)N3CCN(c4cccc(C)c4)CC3)n2)cc1`, the inhibition was 3.55%.
Consider `Cc1ccc(C2=C/C(=C\c3cccnc3)C(=O)O2)cc1`, for which the inhibition was 42.5% (active).
Turning to `CC(CC(=O)C1C(C)C=CCC1(C)C)NNC(N)=O` (stereo unspecified), the inhibition is 0.901%.
As for `CN(C)C(=O)Cn1c(=O)n(S(=O)(=O)c2ccccc2)c2ccccc21`, the inhibition was 0.322%.
To `CC[C@]12c3[nH]c4cc(CCC(=O)N(C)C)ccc4c3CCN1C(=O)[C@@H](CC(=O)NCc1ccco1)C[C@@H]2C(=O)N1CCN(C(=O)c2ccco2)CC1` belongs 2.69%.
On to `Cc1ccc(NC(=O)COc2ccc(/C=C3/NC(=O)NC3=O)cc2)cc1`, for which the inhibition is -0.201%.
As to `COc1cc(C(=O)OCC(=O)NC(C)CCc2ccccc2)cc(OC)c1OC` (stereo unspecified), the inhibition was -4.8%.
With `O=C(NC(CC(=O)N1CCN(c2ccccc2)CC1)c1ccccc1)c1ccccc1Cl` (stereo unspecified), the inhibition is -2.76%.
Turning to `COc1ccc(CCNC(=O)COC(=O)c2cnc(Cl)c(Cl)c2)cc1`, the inhibition is 4.13%.
Turning to `CCOc1ccc(Nc2nc(Cc3nnc(SCC(=O)NC4CCCC4)n3C)cs2)cc1`, the inhibition is -3.45%.
The same measure for `CC1(C)CC(N2CCN(C(c3ccccc3)c3ccccc3)CC2)=CC(=[N+]2CCCCC2)C1`: 57.4% (active); for `NC(N)=N/N=C/c1ccc(OCc2ccc(Cl)cc2Cl)cc1`: 0.729%.
Regarding `COC(=O)C[n+]1cccc2ccccc21`, the inhibition was 67.3% (active).
Turning to `Cc1ccc(C(=O)N/N=C\c2cc(Br)c(Br)o2)cn1`, the inhibition is 44.2% (active).
Regarding `CC1=NN(C(=O)CCCc2ccccc2)C(O)(C(F)(F)F)C1` (stereo unspecified), the inhibition was -5.39%.
The same measure for `COc1ccc(NC(=O)C(NC(C)=O)C(=O)NCc2ccccc2Cl)cc1` (stereo unspecified): -1.84%.
`COc1cccc(NC(C)=[N+](C)CCNS(=O)(=O)c2ccc(Cl)cc2)c1`: the inhibition is 52.2% (active).
With `N#Cc1ccsc1NC(=O)CN1CCCCC1`, the inhibition is -2.27%.
The same measure for `CCN(CC)CCCNC(=O)CCn1nc(-c2ccc(Cl)cc2)ccc1=O`: 98.8% (active).
Take `CN(c1ccccc1)S(=O)(=O)c1cc(C(=O)Nc2nc3ccccc3[nH]2)ccc1Cl`: the inhibition is 2.16%.
The same measure for `COc1ccc(Cc2nnc(NC(=O)c3cc(OC)c(OC)c(OC)c3)s2)cc1OC`: 6.64%.
To `COc1ccc2[nH]c(=O)c(CNc3ccc(C)c(C)c3)cc2c1` belongs 0.515%.
With `O=C(O)C(F)(F)C(NCc1ccccc1)c1ccccc1` (stereo unspecified), the inhibition is -9.23%.
The same measure for `COc1ccc(C)cc1NC(=O)CN1c2cccc3cccc(c23)S1(=O)=O`: -2.73%.
For `COc1cc(/C=N/NC(=S)Nc2cccnc2)cc(OC)c1O`, the inhibition was -4.38%.
Turning to `CCCCNC(=O)CCn1nc(-c2ccc(Cl)cc2)ccc1=O`, the inhibition was -0.453%.
With `COCCCNC(NC(=O)c1ccc(OC)cc1)C(Cl)(Cl)Cl` (stereo unspecified), the inhibition was -2.86%.
As to `COCCn1c(SCC(=O)N2CCCCCC2)nc2c(c1=O)SCC2`, the inhibition was -5.21%.
The same measure for `CCCCNC(=O)CSc1nc2ccc(NC(=O)CSc3nnc(COc4ccccc4C)n3C)cc2s1`: -2.55%.
